Data on 40 molecules can be found in PubChem BioAssay (Tox21).

Active and inactive are the calls of the source. The call rests on the fitted dose curve; in most records, active means well fitted cell-killing curve with a large enough effect in the repeat runs; inconclusive means weak or mixed curves, or effect the other way; inactive means flat fitted curve, though single readings scatter.

This assay can be described thus: qHTS assay to identify small molecule HDAC inhibitors - cell viability counter screen (AID 1259365). Further: nearly all actives have a fitted effect of over 50% in size. Particulars: HCT-116 viability, CellTiter-Glo ATP luminescence, 2 h; series mostly up to 92.4 µM. The source says:
U.S. Tox21 Program National Center for Advancing Translational Sciences [NCATS] NIH Chemical Genomics Center [NCGC] U.S. Environmental Protection Agency [EPA] National Institutes of Environmental Health Sciences [NIEHS] National Toxicology Program [NTP] U.S. Food and Drug Administration [FDA] Tox21 Assay Overview: Histone deacetylases (HDACs) are a group of epigenetic enzymes that regulate gene expression by histone deacetylation. HDACs are capable of introducing epigenetic modifications and such aberrations contribute to the onset and progression of several human diseases, thus making HDACs a popular therapeutic target. For identifying endogenous class I/II HDAC inhibitors a homogenous, luminogenic HDAC I/II cell based assay was used to measure the relative activity of class I and II HDACs from cells. Wild type HCT-116 cells were used to screen Tox21 compound libraries for identifying class I/II HDAC inhibitors.
Tox21 Assay Protocol Summary: HCT-116 cells were dispensed at 1,500 per well in 5uL of culture medium into white solid bottom 1536-well plates (Greiner Bio-One, Monroe, NC) using a Multidrop Combi (Thermo Scientific, Waltham, MA) dispenser. The assay plates were incubated at 37 C and 5% CO2 for an overnight, and then 23nL of compounds dissolved in DMSO and positive control were transferred using a Pintool station (Wako, San Diego, CA). The assay plates were incubated at 37C and 5% CO2 for 2hr. After compound treatment, 4uL of CellTiter-Glo reagent (Promega Corporation, Madison, WI) was added to each well of the assay plates using Flying Reagent Dispenser (FRD, Aurora Discovery, San Diego, CA) and incubated the assay plates at room temperature for 30min. The luminescence signal was quantified using a ViewLux plate reader (Perkin Elmer, Shelton, CT).
As for `c1ccc2ccccc2c1`, the molecule was classed as inactive.

Turning to `Nc1nc2ncc(CNc3ccc(C(=O)N[C@@H](CCC(=O)O)C(=O)O)cc3)nc2c(=O)[nH]1`, the outcome was inactive.

Regarding `CCCCOCCOCCOC(=O)CCCCC(=O)OCCOCCOCCCC`, the outcome was inactive.

`C/C=C(C)/C=C/C=C(C)C`: the result was inactive.

Regarding `CNC[C@H](O)[C@@H](O)[C@H](O)[C@H](O)CO`, the result was inactive.

Regarding `C=C(C)C(=O)OCCC[Si](OC)(OC)OC`, the outcome was inactive.

Regarding `C[C@@H](O)[C@H]1C(=O)N2C(C(=O)O)=C(S[C@@H]3CN[C@H](C(=O)N(C)C)C3)[C@H](C)[C@H]12`, the molecule was classed as inactive.

`COC(=O)c1ccc(C(=O)OC)cc1`: the molecule was classed as inactive.

On to `CC(C)NCC(O)COc1cccc2ccccc12` (stereo not given), for which the molecule was called inactive.

With `Clc1cc(Cl)c(Cl)cc1Cl`, the molecule was classed as inactive.

Regarding `CN(C)c1cccc(O)c1`, the result was inactive.

Consider `CCCCCCCCCCCCOCC1CO1` (stereo not given), for which the outcome was inactive.

As to `C=C1CC[C@H](O)CC1=C/C=C1\CCC[C@]2(C)[C@@H]([C@H](C)/C=C/[C@H](C)C(C)C)CC[C@@H]12`, the molecule was classed as inactive.

On to `Oc1c(Cl)cc(Cl)c(Cl)c1Cl`, for which the call was inactive.

In the case of `CC(C)Cc1ccccc1`, the result was inactive.

For `O=[N+]([O-])c1cccc(Cl)c1`, the outcome was inactive.

For the molecule `CC(C)(C)C(=O)C1C(=O)c2ccccc2C1=O`, the molecule was classed as inactive.

`C=C(C)C(=O)OCCCCCC`: the molecule was called inactive.

Consider `O=S(=O)(O)CCS`, for which the call was inactive.

In the case of `COCC(=O)O`, the call was inactive.

In the case of `CC1=C(CC(=O)O)c2cc(F)ccc2/C1=C\c1ccc(S(C)=O)cc1` (stereo not given), the molecule was called inactive.

For the molecule `Oc1ccc(OCc2ccccc2)cc1`, the result was inactive.

As to `O=C(O)c1cc(-c2ccccc2)nc2ccccc12`, the call was inactive.

For `OCCOCCOCCOCCO`, the molecule was classed as inactive.

For the molecule `CCCCCCOC(C)=O`, the outcome was inactive.

For the molecule `CC1COc2ccccc2N1C(=O)C(Cl)Cl` (stereo not given), the outcome was inactive.

`NCc1cccc(CN)c1`: the result was inactive.

As to `CCc1ccccc1O`, the result was inactive.

With `O=C1CCCCC1`, the call was inactive.

As to `C=C(C)C(=O)OCC(CC)(COC(=O)C(=C)C)COC(=O)C(=C)C`, the outcome was inactive.

In the case of `OC[C@@H](O)[C@H](O)[C@H](O)[C@@H](O)CO`, the call was inactive.

As to `Clc1ccc(Cl)c(Cl)c1Cl`, the result was inactive.

Turning to `CCCCCCCCC`, the outcome was inactive.

With `O=C(O)c1ccc([N+](=O)[O-])cc1`, the call was inactive.

As to `CCCCC(CC)COC(=O)CCCCCCCC(=O)OCC(CC)CCCC` (stereo not given), the call was inactive.

As for `O=C(Oc1ccccc1)c1ccc(O)cc1`, the outcome was inactive.

For `Cc1ccc(N)c(S(=O)(=O)O)c1`, the outcome was inactive.

Consider `CS(=O)(=O)Nc1ccc([N+](=O)[O-])cc1Oc1ccccc1`, for which the molecule was classed as inactive.

Take `NCCc1ccc(O)c(O)c1`: the call was inactive.

For `O=S(=O)(Oc1ccc(Cl)cc1Cl)c1ccccc1`, the molecule was called inactive.
